The campaign covered roughly 340,000 compounds. About 3,400 (1%) were called active. This excerpt belongs to a sample that is enriched for actives. A number with no mark means an inactive call.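 How the source made its calls: active means inhibition above the mean over all tested compounds plus 3 SD (cut at about 4.2% in these data); inactive means the rest.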

For 27 compounds, inhibition results are on record in PubChem BioAssay AID504766 (The Scripps Research Institute Molecular Screening Center, 2011).

Chain of Nuclear receptor subfamily 0 group B member 1 (Homo sapiens) (P51843 207-470 limits assumed): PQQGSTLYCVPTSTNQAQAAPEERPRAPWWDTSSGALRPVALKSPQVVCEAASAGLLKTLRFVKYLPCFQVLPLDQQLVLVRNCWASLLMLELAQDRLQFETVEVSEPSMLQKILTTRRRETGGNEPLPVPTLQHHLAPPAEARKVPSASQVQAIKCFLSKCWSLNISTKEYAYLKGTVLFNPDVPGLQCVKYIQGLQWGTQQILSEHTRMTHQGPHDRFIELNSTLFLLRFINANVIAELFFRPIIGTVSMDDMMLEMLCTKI

The assay addresses Nuclear receptor subfamily 0 group B member 1 (Homo sapiens) (UniProt P51843). Nature of the assay: relief of DAX1 transcriptional repression – cell-based, HEK293, Gal4-DAX1, luciferase luminescence, primary screen (AID 504766).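 Further: 0% = DAX1-transfected cells with DMSO and 100% = empty-vector control cells with DMSO; inhibition shows as a rise in luminescence from relieved DAX1 repression.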 Conditions: HEK293 Gal4-DAX1 luciferase reporter, at 6.75 µM, hits give high values. (Reporter assays use an easily measured gene product as a stand-in for the process of interest.)
By inhibition is commonly meant the relative decrease from the control value, in per cent. Consider `O=C(c1ncn2c1c(=O)[nH]c1ccccc12)N1CCc2ccccc2C1`, for which the inhibition was -0.1%. Consider `O=C(CC12CC3CC(CC(C3)C1)C2)NCc1ccco1`, for which the inhibition was -0.86%. In the case of `O=C(Nc1cc(S(=O)(=O)N2CCOCC2)ccc1Cl)c1cc(=O)c2ccccc2o1`, the inhibition is -1.1%. For the compound `CC1(C2CC2)NC(=O)N(CC(=O)N2CCN(c3ccccc3F)CC2)C1=O` (configuration not stated), the inhibition is -0.4%. Regarding `C[C@H]1NS(=O)(=O)c2cc(Cl)ccc2O[C@@H]1c1ccccc1`, the inhibition was -0.34%. For `Cc1cc(NC(=O)c2cc3ccccc3o2)no1`, the inhibition is 0.08%.

With `COc1ccc(N(CC(=O)Nc2cccc3ccccc23)S(C)(=O)=O)c(OC)c1`, the inhibition was -0.73%.

Regarding `COc1cc2sc(C)nc2cc1C`, the inhibition is -1.73%. Consider `COc1ccc2c(c1OC)C(=O)OC2Nc1nc(-c2ccccc2)cs1` (configuration not stated), for which the inhibition was 0.66%. `O=C(C[C@H]1C[C@H]2c3cc(NS(=O)(=O)c4ccc(F)cc4)ccc3O[C@H]2[C@H](CO)O1)NCc1cc(F)ccc1F`: the inhibition was -0.52%. Under `Cc1cc2cc3n(c2nn1)N=C(Cl)CC3` stands 1.28%; under `CC(=O)OCCC(C)C`, 5.92% (active). Under `CN(C)S(=O)(=O)c1cccc(NC(=O)COc2ccc3ccccc3c2)c1` stands -1.43%.

`COC(=O)C[C@H]1C[C@@H]2c3cc(N(C)C)ccc3O[C@@H]2[C@H](CO)O1`: the inhibition was 1.14%. Under `CN1CCN(C(=O)CCc2nc(-c3ccc(Cl)cc3)no2)CC1` stands 5.55% (active); under `Cn1c(CCN2CCN(c3ccccn3)CC2)nc2cc(NS(=O)(=O)c3ccc(F)cc3)ccc21`, 0.29%. The result for `CCN(C(=O)Nc1cccc2ccccc12)c1ccccc1` reads 0.32%; that for `Cc1nc2cc3c(cc2s1)OCO3`, 5.8% (active); that for `CCN(CC)C(=O)C(C)N1c2cccc3cccc(c23)S1(=O)=O` (configuration not stated), 0.49%.

For the compound `Cc1cccc(Oc2c([N+](=O)[O-])c(=O)n(C)c3ccccc23)c1`, the inhibition is 5.15% (active). `COc1ccc(C(=O)NC(=S)NC2CCCCC2)cc1`: the inhibition was 1.16%.

In the case of `O=[N+]([O-])c1ccc2c(c1)C(O)n1nc(-c3ccccc3)nc1S2` (configuration not stated), the inhibition is 6.7% (active).

For `Cc1ccc(C(=O)O/N=C(\N)c2ccccn2)cc1Cl`, the inhibition was -3.11%.

As to `COC(=O)c1c(NC(=O)CSc2nncs2)sc2c1CCCCC2`, the inhibition was -1.11%. The result for `COC(=O)c1sccc1NC(=O)c1ccc(Cl)cc1` reads 0.77%. Under `N#CCSc1ccccc1NC(=O)CN1C(=O)NC(CCc2ccccc2)C1=O` (configuration not stated) stands 2.57%; under `OCCC1CN(Cc2cccc(OC3CCCC3)c2)CCN1Cc1ccsc1` (configuration not stated), 5.86% (active).
